Results filed as inconclusive are left out. Entries that show only a call come without a potency. Calls of active or inactive are those of the source. The call rests on the fitted dose curve; in most records, active means well fitted curve in the direction sought with a large enough effect; inconclusive means small, poorly fitted or top-dose-only effect, or another doubt; inactive means no such curve, though single readings can be large; an effect the other way counts as inactive or inconclusive.
Each molecule was assayed against Aldehyde dehydrogenase, mitochondrial (Homo sapiens) (UniProt P05091) (assay: qHTS for Inhibitors of the Aldehyde Dehydrogenase Family (ALDH2) Primary screen (AID 2061308; further: nearly all actives have a fitted effect of over 55% in size)). Conditions: ALDH2 enzyme inhibition qHTS, 1536-well; series mostly up to 56 µM.
With `Cc1cc(C)nc(NC(=S)N2CCN(c3cncc4ccccc34)CC2)c1` the Potency was “inactive”.
`CN(C)c1cccc(-c2csc(N3CCC(C(N)=O)CC3)n2)c1` was tested, and the Potency was “inactive”.
In the case of `O=C1CCc2cc(S(=O)(=O)Nc3cc(F)cc(Cl)c3)c(F)cc2N1`, the Potency is reported as “inactive”.
For `O=C1Nc2ccccc2/C1=C\c1ccc(C(=O)O)cc1`, the Potency was “inactive”.
`O=c1[nH]c(CN2CCOCC2)nc2sc3c(c12)CCC3` was tested, and the Potency was “inactive”.
With `COc1ccc(C2Nc3ccccc3C(=O)N2Cc2cccnc2)cc1COc1ccc(NC(C)=O)cc1` (stereo unspecified) the Potency was “inactive”.
With `Cc1cc(C)nc(NC(=S)N2CCN(c3cccc4ccncc34)CC2)c1` the Potency was 3.16 µM (active).
In the case of `N#Cc1c(-c2cccc(O)c2)no[n+]1[O-]`, the Potency is reported as “inactive”.
For `Cc1noc(C)c1-c1ccc2ncnc(NCc3ccc(F)cc3)c2c1`, the Potency was “inactive”.
For `O=C(c1ccc(-c2cnc3c(O)cccc3c2)cc1)N1CCNCC1`, the Potency was “inactive”.
`N#CNC(=O)c1ccc(-n2cccc2/C=C2\NC(=O)N(CC(=O)Nc3cccc(F)c3)C2=O)cc1` was tested, and the Potency was “inactive”.
With `Cc1ccc(-c2no[n+]([O-])c2C#N)cc1` the Potency was “inactive”.
With `Cc1nnc(CN(C)c2ncnc3ccc(-c4ccc5c(c4)OCO5)cc23)o1` the Potency was “inactive”.
In the case of `S=C(Nc1ccccn1)c1ccccn1`, the Potency is reported as 11.2 µM (active).
`O=C(O)CN1C(=O)N/C(=C\c2cccn2-c2ccc(P(=O)(O)O)cc2)C1=O` was tested, and the Potency was “inactive”.
With `COc1ccc(-c2csc(NC(=O)c3ccncc3NS(=O)(=O)c3ccc(C)cc3)n2)cc1` the Potency was “inactive”.
With `Cc1noc(C)c1N[S+](=O)([O-])c1ccc(NC(=O)Cc2ccc(Cl)c(Cl)c2)cc1` the Potency was “inactive”.
In the case of `NC(=O)C1CCN(c2nc(-c3ccc4occc(=O)c4c3)cs2)CC1`, the Potency is reported as “inactive”.
For `CC(=O)c1ccc(N2CCN(S(=O)(=O)c3ccc4c(c3)n(C)c(=O)n4C)CC2)cc1`, the Potency was “inactive”.
For `NC(=O)C1CCN(c2nc(-c3ccc4c(c3)OCCO4)cs2)CC1`, the Potency was “inactive”.
For `O=C(Nc1ncc([N+](=O)[O-])s1)c1ccccc1O`, the Potency was “inactive”.
`O=S(=O)(Nc1cc(O)cc2cccnc12)c1ccc(Cl)s1` was tested, and the Potency was 0.631 µM (active).
For `CCOC(=O)c1c(-c2ccccc2)no[n+]1[O-]`, the Potency was “inactive”.

These molecules were tested against Retinaldehyde dehydrogenase 3 (Homo sapiens) (UniProt P47895) (assay: qHTS for Inhibitors of the Aldehyde Dehydrogenase Family (ALDH1A3) Confirmatory screens (AID 2061311; further: nearly all actives have a fitted effect of over 60% in size)). Conditions: ALDH inhibition qHTS; series mostly up to 46 µM.
In the case of `NC(=O)C1CCN(c2nc(-c3ccc(Cl)cc3)cs2)CC1`, the Potency is reported as “inactive”.
In the case of `COc1ccc([N+](=O)[O-])c(S(=O)(=O)c2ccccc2)n1`, the Potency is reported as 5.65 µM (active).
In the case of `O=S(=O)(Nc1ccc(O)c2ncccc12)c1ccccc1F`, the Potency is reported as 2.25 µM (active).
In the case of `CCOC(=O)c1ccc(O)c2ncc(N3CCC(C(=N)N)CC3)cc12`, the Potency is reported as 8.96 µM (active).
For `O=S1(=O)CCN(Cc2cc(NCC3CCOCC3)c3[nH]c(-c4ccccc4)cc3c2)CC1`, the Potency was 11.3 µM (active).
In the case of `Cc1c(Cl)cccc1NS(=O)(=O)c1cc2c(cc1F)NC(=O)CC2`, the Potency is reported as “inactive”.
In the case of `Cc1ccc(S(=O)(=O)c2ccc([N+](=O)[O-])cn2)cc1`, the Potency is reported as 4.47 µM (active).
In the case of `CCc1nc2c(sc3nc4c(cc32)COC(C)(C)C4)c(=O)n1Cc1ccco1`, the Potency is reported as 7.98 µM (active).
With `COc1ccc([N+](=O)[O-])c(S(=O)(=O)c2ccc(Cl)cc2)n1` the Potency was 10 µM (active).
For `Cc1cc(C)nc(NC(=S)N2CCN(c3ccc4nsnc4c3)CC2)c1`, the Potency was 1.13 µM (active).
With `CC(C)(C)OC(=O)NC1CCN(c2nc(-c3ccc(Br)cc3)cs2)CC1` the Potency was “inactive”.
With `c1cn2cc(-c3ccc4cn[nH]c4c3)nc(Nc3ccc(N4CCOCC4)cc3)c2n1` the Potency was “inactive”.
`CC(C)(C)Nc1nc(C#N)nc(Nc2ccccc2)n1` was tested, and the Potency was “inactive”.
For `Cc1cc(C)nc(NC(=S)N2CCN(c3cncc4ccccc34)CC2)c1`, the Potency was 22.5 µM (active).
With `CN(C)c1cccc(-c2csc(N3CCC(C(N)=O)CC3)n2)c1` the Potency was 12.7 µM (active).
With `O=C1CCc2cc(S(=O)(=O)Nc3cc(F)cc(Cl)c3)c(F)cc2N1` the Potency was “inactive”.
`O=C1Nc2ccccc2/C1=C\c1ccc(C(=O)O)cc1` was tested, and the Potency was “inactive”.
For `O=c1[nH]c(CN2CCOCC2)nc2sc3c(c12)CCC3`, the Potency was 11.3 µM (active).
`Cc1cc(C)nc(NC(=S)N2CCN(c3cccc4ccncc34)CC2)c1` was tested, and the Potency was 11.3 µM (active).
`Cc1noc(C)c1-c1ccc2ncnc(NCc3ccc(F)cc3)c2c1` was tested, and the Potency was 12.6 µM (active).
`N#CNC(=O)c1ccc(-n2cccc2/C=C2\NC(=O)N(CC(=O)Nc3cccc(F)c3)C2=O)cc1` was tested, and the Potency was “inactive”.
With `Cc1ccc(-c2no[n+]([O-])c2C#N)cc1` the Potency was “inactive”.
In the case of `Cc1nnc(CN(C)c2ncnc3ccc(-c4ccc5c(c4)OCO5)cc23)o1`, the Potency is reported as 20.1 µM (active).

From PubChem BioAssay (NCATS)
Potency means the concentration at half of the fitted maximal effect.
